# Only some compounds are listed: those with a hit (about 11% of all), similar ones and a draw of the others.
# HPGD block = inhibitors of human 15-hydroxyprostaglandin dehydrogenase (HPGD). purified HPGD, NADH fluorescence kinetic, PGE2 substrate. AID 894. P15428. Potency, µM, for the others: at the highest dose activity change, negative = inhibition, hits mostly inhibitors. 4.3% of 150,000 active; also: potency is read from the fitted curve at half-maximal effect
# Target sequence (P15428 whole entry, looked up): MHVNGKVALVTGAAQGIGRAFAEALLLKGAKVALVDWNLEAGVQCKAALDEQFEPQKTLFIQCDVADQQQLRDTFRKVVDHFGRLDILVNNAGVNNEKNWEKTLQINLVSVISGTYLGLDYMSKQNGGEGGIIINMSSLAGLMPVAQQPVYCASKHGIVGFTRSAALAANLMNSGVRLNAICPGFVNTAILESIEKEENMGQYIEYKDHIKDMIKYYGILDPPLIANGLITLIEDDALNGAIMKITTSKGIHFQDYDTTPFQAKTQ
#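 20 nM HPGD preincubated 15 min at room temperature with compound in 50 mM Tris-HCl pH 8, 0.01% Tween 20. Started with 1 mM NAD+ and 30 uM prostaglandin E2; NADH fluorescence (360/450 nm) read 5 times over 30-s intervals, last minus first.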
# ALOX12 inhib = 12-hLO (ALOX12) enzyme inhibition; P18054; purified 12-hLO, xylenol orange hydroperoxide absorbance; Potency, µM (titrated, usually from 57.1 µM), for inactives: at the top dose activity change, negative = inhibition, usual class: inhibitors; 0.12% of 150,000 active; AID 1452; active = well fitted curve in the direction sought with a large enough effect; inconclusive = small, poorly fitted or top-dose-only effect, or another doubt; inactive = no such curve, though single readings can be large; an effect the other way counts as inactive or inconclusive; also: potency is read from the fitted curve at half-maximal effect; nearly all actives have a fitted effect of over 55% in size
#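 Xylenol orange chromogenic assay: hydroperoxide from 12hLO oxidises Fe(II), giving red-shifted Fe(III)-XO absorbance. Conditions: 150 nM enzyme, 40 uM arachidonic acid, 25 mM Hepes pH 7.0, 0.01% Triton X-100, 30 min, room temperature.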
# IMPase inh = membrane-permeable compound that blocks inositol monophosphatase | inhibition (IP1 accumulation), % at 46.1 µM | P97697 | 120,000 tested, under 10 active | CHO-M1 cells, IP1 accumulation, HTRF TR-FRET ratio; active = well fitted curve in the direction sought with a large enough effect in the signal ratio, not every such curve was filed as active; inconclusive = small, poorly fitted or top-dose-only effect, or a change in a side signal; inactive = no such curve, though single readings can be large or run the other way; the % refers to the signal ratio;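 also: cells stimulated with carbachol in lithium chloride buffer; plate controls were DMSO basal wells for no effect and reference inhibitor wells for full effect; higher means more IMPase inhibition seen as more IP1 and lower FRET ratio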
# Target sequence (P97697 whole entry, looked up): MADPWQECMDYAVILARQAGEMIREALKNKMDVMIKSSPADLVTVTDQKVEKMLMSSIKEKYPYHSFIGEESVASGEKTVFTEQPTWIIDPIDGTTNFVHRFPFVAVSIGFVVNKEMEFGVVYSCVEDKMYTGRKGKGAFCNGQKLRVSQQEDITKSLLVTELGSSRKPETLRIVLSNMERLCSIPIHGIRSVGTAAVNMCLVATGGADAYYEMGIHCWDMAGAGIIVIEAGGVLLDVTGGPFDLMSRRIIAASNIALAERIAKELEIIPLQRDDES
#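 Carbachol-driven Gq signalling in CHO-M1 cells (2000/well) generates IP1. Compounds that block IMPase raise IP1 and so reduce the FRET signal from Eu-anti-IP1 and d2-IP1 after a 10 min room-temperature lysis.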
# PNC inhibitor = inhibitors of perinucleolar compartment assembly; PC3M PTB-GFP, PNC prevalence imaging, 16 h; active compounds read low; activity change (PNC), negative = inhibition, % at 10 µM; 3.1% of 140,000 active;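 active = readout at or below -70, meaning at least 70% loss of cells showing the perinucleolar compartment, a nuclear body marking cancer cells; inconclusive = readout between -30 and a set limit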;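 also: plate controls were DMSO wells for no effect and camptothecin positive control wells for full effect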
#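 PC3M cells stably expressing PTB-GFP, 750–1000 cells/well, treated 16 h at 37 °C with compound (23 nl of library stock), in duplicate. After paraformaldehyde fixation and Hoechst stain, imaged at 20x; PNC prevalence scored by image analysis.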
# IMPase Li cell = cell-permeable IMPase inhibitors with lithium potentiation; CHO-M1 cells, IP1 TR-FRET (IP-One), carbachol + lithium; Potency, µM (series often up to 59.4 µM), for the others: at the top dose activity, negative = IMPase inhibition, most hits filed as inhibitors; 0.35% of 210,000 active; AID 1457; active = well fitted curve in the direction sought with a large enough effect; inconclusive = small, poorly fitted or top-dose-only effect, or another doubt; inactive = no such curve, though single readings can be large; an effect the other way counts as inactive or inconclusive;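 also: IP1 builds up when IMPase is blocked and the TR-FRET signal falls; potency is read from the fitted curve at half-maximal effect; plate controls were basal vehicle for no effect and high inhibitor control for full effect; nearly all actives have a fitted effect of over 50% in size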
#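 IP1 accumulation measured by competitive TR-FRET in lysed CHO-M1 cells after 30 min compound exposure at 37C, with a small lithium addition to potentiate weak responses. Hill-equation AC50 from ratio and donor-channel data.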
# ALDH1A1 block = ALDH1A1 (human) enzyme inhibition | P00352 | Purified ALDH1A1, NADH fluorescence, propionaldehyde substrate | Potency, µM (highest dose often 75.3 µM), for the others: top-dose activity, negative = inhibition, usual class: inhibitors | 7.3% of 220,000 active;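 also: potency is read from the fitted curve at half-maximal effect; plate controls were no enzyme wells and a reference inhibitor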
# The depositor's hits bear a star; ? = inconclusive; . = not tested or not shown; [ ] = remark or other dose. Unless noted, calls follow the shape of the dose curve; as a rule, active = well fitted inhibition curve with a large enough effect (not every such curve was filed as active); inconclusive = small, poorly fitted or top-dose-only effect, or another doubt; inactive = no such curve, though single readings can be large or run the other way. Unless noted, % is scaled to controls: 0 for no effect and ±100 for the full control effect.
SMILES,HPGD block,ALOX12 inhib,IMPase inh,PNC inhibitor,IMPase Li cell,ALDH1A1 block
Cc1ccccc1Nc1nnc(SCc2cc([N+](=O)[O-])cc3c2OCOC3)s1,14µM*,-6%,12,33,52%[38.3 µM],?
O=C(N/N=C/C=C/c1ccccc1)c1cccc(Br)c1,-9%,1%,-20,25,5%[38.3 µM],-11%
C=CCn1c(SCc2nc(N)nc(N3CCCCC3)n2)nnc1-c1ccco1,16µM*,-3%,-8,-11,-5%[38.3 µM],22µM*
COc1ccccc1N=C1SCC(=O)N1c1ccccc1OC,?,-3%,.,44,-2%,20µM*
Cn1c(=O)c2c(nc(CN3CCN(C(=O)c4ccco4)CC3)n2Cc2ccccc2)n(C)c1=O,-5%,5%,12[1.84 µM],?,28%[38.3 µM],13µM*
CC(C)Oc1cccc(C(=O)Nc2ccc3oc(-c4cccc(Cl)c4)nc3c2)c1,.,.,-5,.,.,.
CCC(=O)Nc1c(C)cc(C)cc1Cl,-19%,-1%,-2,?,6%[38.3 µM],3%
COC(=O)c1c(CSc2cccc(C)c2)noc1C(=O)NCc1ccco1,11µM*,-7%,?,8,17%[38.3 µM],?
CN1C(=O)/C(=C/c2cc3c(cc2Br)OCO3)NC1=S,.,.,.,.,8%,?
C=CCN1C(=O)C(Cc2ccc(OC)cc2)S/C1=N/N=C/c1ccco1 (stereo not given),-25%,-7%,10,-24,20%,7.1µM*
O=C(O)/C=C/C(=O)Nc1ccccc1-c1ccccc1,28µM*,-17%,3,-109*,-6%[38.3 µM],?
CN(C)S(=O)(=O)c1nc(Cl)c2[nH]cnc2n1,-7%,-3%[11.4 µM],.,.,3%,4%[13.5 µM]
COc1ccc2c(C)cc(SCC(=O)Nc3ccc(Cl)cn3)nc2c1,-17%,-3%,.,-14,8.9µM*,?
C/C(=C\CO)CCC(C)CCCC(C)CCCC(C)C (stereo not given),-9%,-2%,.,.,-4%,-16%
O=C(NCC1CCCO1)c1cc2ccccc2[nH]1 (stereo not given),?,-5%,2,-123*,-6%[38.3 µM],-9%
COc1ccc2nc(SCC(=O)Nc3ccccc3)[nH]c2c1,-26%,-19%,.,-107*,16%,-76%
COc1ccc(N(CC(=O)NCC(C)C)S(=O)(=O)c2ccccc2)cc1,.,.,.,.,8%,9%
COc1ccccc1NC(NC(=O)c1cccnc1)C(Cl)(Cl)Cl (stereo not given),.,.,.,.,-8%,2%
Clc1ccccc1CSc1ncn(-c2ccccc2)n1,18µM*,2%,7,17,12%,-3%
COc1ccccc1-n1nnnc1SCC(=O)Nc1ccccn1,-15%,2%,3,19,17%[38.3 µM],0.63µM*
O=C(N/N=C/C=C/c1ccco1)c1ccccc1Cl,.,.,.,.,-5%,?
Cn1cccc1/C=C1\SC(=S)N(Nc2ccccc2)C1=O,.,.,.,.,.,3.5µM*
CCn1c2ccccc2c2nnc(SCCN3CCCCC3)nc21,.,.,11,.,.,.
CCn1c(SCC(=O)Nc2nc(C)c(C(=O)OC)s2)nnc1C(C)C,-19%,-4%,4,?,5%[38.3 µM],-7%
CC(C)C[C@H](N)c1nnc(S(=O)(=O)Cc2cccc(F)c2)o1,-27%,1%,-9,-11,39%[38.3 µM],13µM*
SMILES,HPGD block,ALOX12 inhib,IMPase inh,PNC inhibitor,IMPase Li cell,ALDH1A1 block
CCCCn1c(SCC(=O)c2ccccc2)nc2ccsc2c1=O,-1%,2%,.,-16,13%,7.1µM*
CCc1ccc(/C=C\C(=O)N2CCc3ccccc3C2)cc1,11µM*,-7%,0,74,16%[38.3 µM],1%
COCOc1c2c(c(OCOC)c3c(OCOC)cccc13)/C(=N/N[S+](=O)([O-])c1ccc(C)cc1)C1=C2CCCC1,-24%,.,.,.,11%,-10%
Cc1cc(NC(=O)c2ccc([N+](=O)[O-])cc2Cl)ccc1NC(=O)c1ccco1,-7%,1%,.,-5,-4%,8%
CCCn1c(SCC(=O)N2c3ccccc3CC2C)nnc1-c1ccco1 (stereo not given),-10%,0%,9,-100*,-1%,-14%
O=C(/C=C/c1ccc(N2CCCCC2)c([N+](=O)[O-])c1)c1ccc(O)cc1,.,.,.,.,23%,25µM*
CCN(CC)c1nc(N)c2c(N)n(-c3ccccc3C)c(=S)c(C#N)c2c1C#N,20µM*,-22%,-3,16,13%[38.3 µM],?
CCOC(=O)N/N=C(C)/C=C/c1ccco1,-16%,-1%,.,-8,18%,10µM*
COc1ccc(-c2nc3cnc(N4CCOCC4)nc3n(C[C@H]3CCCO3)c2=O)cc1,.,.,.,.,-3%,?
CC(=O)N[C@H](c1ccccc1)[C@@]1(C)C[C@@H]1[C@@H](C)C(=O)Nc1ccc2ccccc2c1,-6%,-1%,.,.,3%,?
CC1CC(C)(C)NC(=S)S1 (stereo not given),22µM*,-5%,0,-24,4%[38.3 µM],13µM*
CCN(CC)C(=O)C1CCCN(Cc2ccc3c(c2)OCO3)C1 (stereo not given),-9%,-1%,7,-8,-13%[38.3 µM],-11%
CCN(CC)c1ccc(NC(=S)NC(=O)c2ccco2)cc1,.,.,.,.,10%,25µM*
COc1ccc(NC(=O)CSc2ncc(-c3ccc(Cl)cc3)[nH]2)cc1OC,.,.,12,.,.,.
Cc1ccc(C=C2C(=O)c3ccccc3C2=O)s1,13µM*,-26%,2,13,52%[38.3 µM],0.5µM*
C[C@@H]1C(=O)O[C@H]2[C@@H](O)[C@@]34[C@H]5CC(C(C)(C)C)[C@]36[C@@H](OC(=O)[C@@H]6O)O[C@@]4(C(=O)O5)[C@@]12O (stereo not given in full),0%,-3%,3,.,4%,9%
O=C(c1ccco1)N1CCN(C(=O)c2ccc(COc3ccc4c(c3)CCC4)o2)CC1,28µM*,0%,6,-27,21%[38.3 µM],28µM*
O=C(Cc1ccc(Cl)cc1)NC1CC1,.,.,.,.,-7%,8%
CCC(C)NC(=O)C1CCCCN1S(=O)(=O)c1ccc(F)cc1 (stereo not given),-14%,-1%,0,?,25%[38.3 µM],7%

# From PubChem
